# Hits are enriched below; roughly 3.1% of the tested compounds scored in any of these assays.
# TWEAK Fn14 block: TWEAK-Fn14 signaling inhibition; TWEAK-stimulated Fn14 reporter cells, luciferase luminescence, 8 h; AID 1159606; actives 2% (n = 360,000); inhibition, % at 10 µM; in the data active = inhibition above about 50%
# TROY NFkB inh: inhibitors of TROY-dependent NF-kB signaling; Q293 LMP1-TROYcd NF-kB luciferase reporter, 4 h; inhibition, % at 10 µM; actives 0.98% (n = 360,000); AID 1347056;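 active = compounds whose plate-normalised and pattern-corrected inhibition of the luciferase reporter signal at the single screening dose is 50% or more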
# EBV LMP1 NFkB: reduces LMP1-driven NF-kappaB luciferase signal; actives 0.69% (n = 350,000); LMP1-induced NF-kappaB luciferase reporter cells, luminescence; AID 504558; inhibition, % at 12.5 µM; in the data active = inhibition above about 41%
# EWS-Fli inh: inhibitors of EWS/Fli oncoprotein transcriptional activity; AID 651661; actives 0.67% (n = 350,000); A673 NR0B1-luciferase reporter, viability-normalised; inhibition, % at 12.6 µM;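 active = mean inhibition of at least 50% after viability correction, with every replicate also passing that limit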;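 also: firefly luciferase signal divided by Alamar Blue viability fluorescence both relative to DMSO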
# PAX8 reporter: lowers PAX8-driven luciferase in RMG-I cells; AID 652154; inhibition, % at 12.6 µM; actives 1.2% (n = 360,000); RMG-I TPO-luciferase reporter, SteadyGlo, 24 h;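 active = mean replicate inhibition at least 60% with every replicate also reaching 60%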;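 also: luciferase light reporting Pax8 driven TPO promoter activity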
# LGR2 inh: Drosophila LGR2 receptor signaling inhibition. HEK293 LGR2, CRE-luciferase, bursicon-stimulated, 4 h. actives 0.35% (n = 380,000). inhibition, % at 9.99 µM;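 active = drop in luminescence signal, shown as inhibition above about 50% in the replicate tests, limit read from the data, passing the limit was not always enough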;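 also: agonist challenge used bursicon conditioned medium at about half maximal strength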
# A number is an active result; – = inactive; · = not tested or not shown; ! = not confirmed by another sample.
SMILES,TWEAK Fn14 block,TROY NFkB inh,EBV LMP1 NFkB,EWS-Fli inh,PAX8 reporter,LGR2 inh
C[C@@H]1CN([C@@H](C)CO)C(=O)Cc2cc(NC(=O)NC3CCCCC3)ccc2O[C@H]1CN(C)Cc1ccc(C(F)(F)F)cc1,·,·,·,–,·,–
CO[C@H]1CN(C)C(=O)c2ccc(NC(=O)c3ccccc3F)cc2OC[C@@H](C)N(C(=O)c2ccccc2F)C[C@@H]1C,·,·,·,–,·,–
C[C@@H]1CN([C@@H](C)CO)C(=O)c2cccc(NC(=O)Nc3cccc4ccccc34)c2O[C@H]1CN(C)C(=O)NC1CCCCC1,·,·,·,–,–,–
COc1cc(OC)c(OC)cc1/C=N/n1c(C)nc2ccccc2c1=O,97,–,–,–,–,–
COC(=O)[C@H]1[C@H](CO)[C@H]2Cn3c(ccc(-c4cccc(F)c4)c3=O)[C@H]2N1Cc1ccncc1,·,·,·,–,–,–
CC1(C)CC(=O)c2c(O)cc(OCC(=O)Nc3ccc(S(N)(=O)=O)cc3)cc2O1,–,–,–,–,·,–
CC1=C(C(=O)Nc2ccccc2)C(c2ccc(C)o2)n2ncnc2N1 (stereo unspecified),82.9,·,–,·,·,·
CN(C)CC#Cc1ccc([C@@H]2[C@H](CO)N3CCCCN(S(=O)(=O)c4ccccc4F)C[C@@H]23)cc1,·,·,·,–,–,–
COc1ccc(C(=O)CCN2CCN(c3ccccc3F)CC2)cc1,–,–,–,–,78,–
CCOC(=O)Cc1csc(NC(=O)CSc2ncnc3c2cnn3-c2ccc(OC)cc2)n1,61,–,–,·,·,·
C=C1C(=O)OC2C=C(CO)CCC=C(CO)CC(OC(=O)C(C)C)C12 (stereo unspecified),–,–,–,–,–,–
O=C(NC[C@@H]1[C@H](c2ccccc2)[C@@H](CO)N1C(=O)Cc1ccncc1)C1CCC1,·,·,·,–,–,–
O=C(/C=C/c1cccs1)c1ccc(N2CCOCC2)cc1,88.6,74.7,–,–,–,92.7
COc1cccc(/C=N\NC(=O)c2ccc(C)nc2)c1,–,–,86.1,–,–,–
CCNC(=O)C[C@H]1C=C[C@@H](NC(=O)C2CC2)[C@H](CO)O1,·,·,·,–,–,–
COC(=O)CCCn1c(C)cc(C(=O)CCl)c1C,–,–,–,–,–,–
CC1=C(C(=O)Nc2ccccc2)C(c2ccco2)n2ncnc2N1 (stereo unspecified),–,–,–,–,·,–
N#Cc1cc2c(nc1SC1CC(=O)N(c3ccccc3)C1=O)CCC2 (stereo unspecified),100,83,52,·,·,·
O=C(C[C@@H]1CC[C@H]2[C@@H](COC[C@H](O)CN2S(=O)(=O)c2ccc(F)cc2)O1)NCC1CCCCC1,·,·,·,–,–,–
CN(C)CC(=O)N1[C@H](C#N)[C@@H](c2ccccc2-c2ccccc2F)[C@H]1CO,·,·,·,–,·,–
C[C@@H]1CN([C@H](C)CO)C(=O)c2cc(-c3cccnc3)cnc2O[C@H]1CN(C)Cc1ccc(-c2ccccc2)cc1,·,·,·,57,·,–
C[C@@H]1CCCCO[C@H](CN(C)S(=O)(=O)c2ccccc2)[C@@H](C)CN([C@@H](C)CO)C(=O)c2cc(NC(=O)Nc3ccc(C(F)(F)F)cc3)ccc2O1,·,·,·,–,72,–
O=C(CNC(=O)c1cccs1)c1ccc(F)cc1,52.0,–,–,·,·,–
Cc1cc(C)c2nc3sc(C(=O)N4CCOCC4)c(N)c3cc2c1,–,–,51,–,69,–
COc1ccc(C(=O)N2CCN(c3ccc([N+](=O)[O-])c(NCCc4ccc(OC)c(OC)c4)c3)CC2)cc1,92,63,–,·,–,–
SMILES,TWEAK Fn14 block,TROY NFkB inh,EBV LMP1 NFkB,EWS-Fli inh,PAX8 reporter,LGR2 inh
COCc1cc(=O)[nH]c(SCCS(=O)(=O)c2ccc(C)cc2)n1,–,–,–,–,–,–
C[C@@H]1CN([C@H](C)CO)S(=O)(=O)c2ccc(C#CC3CCCC3)cc2O[C@H]1CN(C)Cc1cccnc1,·,·,·,–,87,–
COc1ccc(/C=C/C(=O)Nc2ccccc2C(=O)O)cc1OC,98,84,–,–,–,81
Fc1ccc(-c2nnc(-c3ccc(Cl)cc3)o2)cc1,–,–,–,·,·,·
O=C(NCc1ccc(F)cc1)C1(c2cccs2)CCOCC1,–,–,–,–,123,–
CCOc1cc(/C=C/c2cccc[n+]2C)ccc1OCC(=O)Nc1ccc(C)cc1,–,–,–,–,74,–
Cc1cc(NCCCCCCCNc2cc(C)nc3cc([N+](=O)[O-])ccc23)c2ccc([N+](=O)[O-])cc2n1,77,–,79,–,–,–
COc1cc(CNCCCN2CCOCC2)cc(Br)c1OCC(=O)N1CCCCC1,–,–,–,–,·,–
COC(=O)[C@]1(CCS(=O)(=O)c2ccccc2)N=C(c2ccc(OCCCO)cc2)O[C@@H]1c1ccccc1CN=[N+]=[N-],·,·,·,–,95,·
COCC(=O)Nc1ccc2c(c1)C(=O)N(C)C[C@@H](OC)[C@@H](C)CN(C(=O)NC(C)C)[C@H](C)CO2,·,·,·,–,·,–
COc1cccc(/C=C2\Oc3ccc(O)cc3C2=O)c1O,–,–,–,–,–,66.5
Nc1nc(CSCc2ccccc2)nc(N2CCOCC2)n1,61,·,–,·,·,·
COc1ccc(N2CCN(C(=O)CSc3ncccc3-c3nc4ccccc4[nH]3)CC2)cc1,–,–,–,–,·,–
Cc1nc2ccccc2n1CC(O)COc1ccc(Br)cc1 (stereo unspecified),–,–,–,–,–,·
Cc1cccc(N2CCN(C(=O)c3cccc(N4CCCC4=O)c3)CC2)c1C,–,–,–,–,–,–
Cc1ccc(C(=O)Nc2nccc(-c3cccs3)n2)cc1,–,–,–,·,·,·
CCC(=O)Nc1ccc(C=C(C(C)=O)C(C)=O)cc1,–,–,–,–,–,–
CCOC(=O)c1c[nH]c2nc(C)ccc2c1=O,–,–,–,–,–,–
C[C@@H]1CCCCO[C@@H](CN(C)C(=O)C2CCCCC2)[C@H](C)CN([C@H](C)CO)C(=O)c2cc(NS(=O)(=O)c3ccc(Cl)cc3)ccc2O1,·,·,·,–,79,–
O=C1C=C(c2ccc3ncccc3c2)C[C@@H](c2ccc(F)cc2)C1,–,–,–,·,·,·
CCCC(=O)NCCCc1nc2ccccc2[nH]1,–,–,87,–,–,–
O=S(=O)(N[C@H]1CC[C@H](CCn2cc(-c3cccc(F)c3)nn2)O[C@@H]1CO)c1ccc(F)cc1,·,·,·,–,·,–
C/C(=N\NC(=O)c1c([N+](=O)[O-])c(C)nn1C)c1ccc(NC(=O)C2CCCC2)cc1,–,–,–,52.1,–,–
O=C(N[C@H]1C[C@@H]2O[C@@H](CO)CC[C@@H]2O[C@@H]1CCc1ccc(C#CC2CC2)cc1)c1cccc(F)c1,·,·,·,–,–,·
Fc1ccc(-c2ccc(C3[C@@H]4CN(Cc5nccs5)C[C@H]3N4)cc2)cc1 (stereo partly specified),·,·,·,–,63!,–

# Source: PubChem (several laboratories)
